Values joined by “and” are separate entries in the source; they are usually repeats but may differ in a detail not shown here. Identical values can stand only once. Values without a mark were called inactive. Results filed as inconclusive are left out. Active and inactive are the calls of the source. Calls come from the whole dose curve; as a rule, active = well fitted curve in the direction sought with a large enough effect in the repeat runs; inconclusive = weak or mixed curves; inactive = no such curve, though single readings can be large; an effect the other way counts as inactive or inconclusive.

Experiment [1] is described as follows: qHTS RealTime-Glo MT Cell Viability Assay in HepG2 cells - 8 hour (AID 1224873). Note: nearly all actives have a fitted effect of over 55% in size. Note: potency is the fitted concentration of half-maximal effect. A digest of the protocol: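 HepG2 cells (600/well) mixed with RealTime-Glo MT reagent, settled 5 h at 37 C/5% CO2 before compound addition. Nonlytic NanoLuc luminescence from viable-cell prosubstrate reduction read repeatedly during 40 h treatment at 37 C.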
A short description of experiment [2]: qHTS RealTime-Glo MT Cell Viability Assay in HEK293 cells - 40 hour (AID 1224874). Note: nearly all actives have a fitted effect of over 50% in size. Note: potency is the fitted concentration of half-maximal effect. The note with it: RealTime-Glo luminescence; max response: active compounds read low. A digest of the protocol:
(§1)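 HEK293 + NanoLuc + prosubstrate, 600 cells/well; 5 h, 37 C/5% CO2; compound 23 nL in DMSO by pintool; 37 C; luminescence read at 0, 8, 16, 24, 32 and 40 h time points.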
For orientation: Quantitative high-throughput screening tests each substance at several concentrations.

Experiment [3] in a line: A CellTox Green Cytotoxicity Assay to monitor cytotoxicity in HEK293 cells - 24 hour (AID 1224875). Note: nearly all actives have a fitted effect of over 45% in size. Note: potency is the fitted concentration of half-maximal effect. A digest of the protocol: (§2)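 Tox21 screen in HEK293: membrane-impermeant cyanine dye fluoresces on binding dead-cell DNA; compound pinned 5 h post-seeding, plates held at 37 C, signal read repeatedly through 40 h.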
Experiment [4] in a line: A CellTox Green Cytotoxicity Assay to monitor cytotoxicity in HepG2 cells - 16 hour (AID 1224876). Note: nearly all actives have a fitted effect of over 45% in size. Note: potency is the fitted concentration of half-maximal effect. A digest of the protocol:
(§3)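 Measurements at 0, 8, 16, 24, 32 and 40 h of treatment captured CellTox Green fluorescence in HepG2 cells that had been co-plated with reagent and preincubated 5 h at 37 C/5% CO2.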

The nature of experiment [5]: qHTS RealTime-Glo MT Cell Viability Assay in HepG2 cells - 32 hour (AID 1224877). Note: nearly all actives have a fitted effect of over 55% in size. Note: potency is the fitted concentration of half-maximal effect. The method in brief: (§4)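 Cell number in HepG2 cultures estimated from NanoLuc luminescence generated by metabolic reduction of a prosubstrate by living cells. The homogeneous, nonlytic format allowed repeated reads at 0, 8, 16, 24, 32 and 40 h of compound exposure.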
A short description of experiment [6]: A CellTox Green Cytotoxicity Assay to monitor cytotoxicity in HepG2 cells - 24 hour (AID 1224878). Note: nearly all actives have a fitted effect of over 45% in size. The method in brief:
as §3

A short description of experiment [7]: qHTS RealTime-Glo MT Cell Viability Assay in HEK293 cells - 0 hour (AID 1224880). Note: top concentration of the series differs between compounds; nearly all actives have a fitted effect of over 45% in size. The method in brief: as §1
Experiment [8] is described as follows: A CellTox Green Cytotoxicity Assay to monitor cytotoxicity in HEK293 cells - 32 hour (AID 1224881). Note: nearly all actives have a fitted effect of over 40% in size. Note: potency is the fitted concentration of half-maximal effect. A digest of the protocol:
as §2

The nature of experiment [9]: A CellTox Green Cytotoxicity Assay to monitor cytotoxicity in HepG2 cells - 0 hour (AID 1224882). Note: nearly all actives have a fitted effect of over 35% in size. Note: potency is the fitted concentration of half-maximal effect. A digest of the protocol:
as §3

The nature of experiment [10]: A CellTox Green Cytotoxicity Assay to monitor cytotoxicity in HepG2 cells - 32 hour (AID 1224883). Note: nearly all actives have a fitted effect of over 50% in size. Note: potency is the fitted concentration of half-maximal effect. The method in brief:
as §3

Experiment [11] can be described thus: A CellTox Green Cytotoxicity Assay to monitor cytotoxicity in HEK293 cells - 8 hour (AID 1224884). Note: nearly all actives have a fitted effect of over 35% in size. Note: potency is the fitted concentration of half-maximal effect. A digest of the protocol: as §2
Experiment [12] can be described thus: qHTS RealTime-Glo MT Cell Viability Assay in HepG2 cells - 16 hour (AID 1224885). Note: nearly all actives have a fitted effect of over 50% in size. The method in brief: as §4
A short description of experiment [13]: qHTS RealTime-Glo MT Cell Viability Assay in HEK293 cells - 24 hour (AID 1224886). Note: nearly all actives have a fitted effect of over 50% in size. Note: potency is the fitted concentration of half-maximal effect. A digest of the protocol: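 Homogeneous bioluminescent viability format in HEK293 cells (600 cells/well). Following 5 h at 37 C/5% CO2, 23 nL compound was pintooled; the signal was measured repeatedly during 40 h incubation.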
The nature of experiment [14]: qHTS RealTime-Glo MT Cell Viability Assay in HEK293 cells - 8 hour (AID 1224887). Note: nearly all actives have a fitted effect of over 50% in size. Note: potency is the fitted concentration of half-maximal effect. The method in brief: as §1
Experiment [15] in a line: A CellTox Green Cytotoxicity Assay to monitor cytotoxicity in HEK293 cells - 16 hour (AID 1224888). Note: nearly all actives have a fitted effect of over 35% in size. Note: potency is the fitted concentration of half-maximal effect. A digest of the protocol: as §2
Experiment [16] in a line: qHTS RealTime-Glo MT Cell Viability Assay in HepG2 cells - 0 hour (AID 1224889). Note: nearly all actives have a fitted effect of over 50% in size. The method in brief:
as §4

Experiment [17] in a line: qHTS assay to identify small molecule antagonists of the estrogen receptor alpha (ER-alpha) signaling pathway using the BG1 cell line in the presence of 0.1 nM 17-beta-estradiol - cell viability counter screen (AID 1259241). Note: nearly all actives have a fitted effect of over 40% in size. Note: potency is the fitted concentration of half-maximal effect. A digest of the protocol: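 Live-cell protease activity (CellTiter-Fluor fluorescence, 30 min) was read in the same wells after VM7Luc4E2 cells had been exposed to compounds with 0.1 nM 17beta-estradiol for 22 hr at 37C.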

A short description of experiment [18]: qHTS assay to identify small molecule antagonists of the androgen receptor (AR) signaling pathway using the MDA cell line in the presence of 0.5 nM R1881 - cell viability counter screen (AID 1259242). Note: nearly all actives have a fitted effect of over 45% in size. Note: potency is the fitted concentration of half-maximal effect. The method in brief:
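Concentration-response screen of compounds for toxicity in MDA-kb2 reporter cells: 16 hr at 37C with 0.5 nM R1881, endpoint live-cell protease fluorescence measured in the reporter wells.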

A short description of experiment [19]: A CellTox Green Cytotoxicity Assay to monitor cytotoxicity in HepG2 cells - 40 hour (AID 1224879). Note: nearly all actives have a fitted effect of over 40% in size. Note: potency is the fitted concentration of half-maximal effect. A digest of the protocol:
as §3

A short description of experiment [20]: A CellTox Green Cytotoxicity Assay to monitor cytotoxicity in HepG2 cells - 8 hour (AID 1224890). Note: nearly all actives have a fitted effect of over 45% in size. Note: potency is the fitted concentration of half-maximal effect. A digest of the protocol: as §3
% is set by controls: 0 for no effect and ±100 for the full control effect.

`O=C(O)CCn1c2c(c3ccccc31)C[C@H](NS(=O)(=O)c1ccc(F)cc1)CC2`: the Potency entry in experiment [1], in experiment [3], in [4], in [5], in experiment [6] and in experiment [7] was “inactive” throughout. The Potency entry in [8], in [9], in experiment [10], in experiment [11], in experiment [12] and in experiment [13] was “inactive” in each case. The Potency result in [14], in experiment [15], in [16], in experiment [17] and in experiment [18] was “inactive” in each case. The max response in experiment [2] was 8.69%.

As to `C=CC(C)C#N` (stereo not drawn), the Potency entry in experiment [1], in [3], in experiment [4], in experiment [5], in experiment [19] and in experiment [7] was “inactive” throughout. Moreover, the Potency result in experiment [8], in experiment [9], in experiment [10], in experiment [11], in experiment [12] and in [13] was “inactive” each time. For the same molecule, the Potency result in experiment [14], in [15], in [16], in experiment [20], in [17] and in experiment [18] was “inactive” in each case. In addition, in [2], the max response was 11.1%.

For the molecule `CO[Si](CCC1CCC2OC2C1)(OC)OC` (stereo not drawn), the Potency entry in experiment [1], in experiment [3], in [4], in [5], in experiment [6] and in experiment [7] was “inactive” throughout. Further, the Potency entry in experiment [8], in experiment [10], in [11], in [12], in experiment [13] and in [14] was “inactive” each time. Further, the Potency result in experiment [15], in [16], in [20], in experiment [17] and in experiment [18] was “inactive” throughout. In addition, the max response in experiment [2] is 8.81%.

Turning to `NC(=O)C(=O)N/N=C/c1ccc([N+](=O)[O-])o1`, the Potency entry in experiment [1], in [3], in [4], in experiment [5], in experiment [6] and in experiment [7] was “inactive” each time. The Potency result in experiment [8], in experiment [9], in experiment [11], in experiment [13], in [14] and in [15] was “inactive” throughout. Besides, the Potency result in experiment [16], in experiment [17] and in [18] was “inactive” in each case. Further, in experiment [2], the max response was 5.32%.

As for `Cc1cccc(Br)c1`, the Potency entry in [1], in experiment [3], in experiment [4], in [5], in experiment [6] and in experiment [7] was “inactive” throughout. For the same molecule, the Potency entry in experiment [8], in experiment [10], in experiment [11], in [13], in experiment [14] and in experiment [15] was “inactive” throughout. Further, the Potency result in [20], in [17] and in [18] was “inactive” each time. In experiment [2], the max response is 0.0661%.

For the molecule `O=C(O)Cc1ccc(OCCNC[C@H](O)c2ccccc2)cc1`, the Potency entry in [1], in experiment [3], in experiment [4], in experiment [5], in experiment [6] and in [7] was “inactive” throughout. In addition, the Potency entry in experiment [8], in experiment [9], in experiment [10], in experiment [11], in [12] and in [13] was “inactive” each time. Further, the Potency result in experiment [14], in experiment [15], in [16], in experiment [20], in experiment [17] and in experiment [18] was “inactive” each time. Further, the max response in experiment [2] was 6.67%.

For the molecule `CCNc1nc(NC(C)CC)nc(OC)n1` (stereo not drawn), the Potency result in experiment [1], in [3], in [4], in experiment [5], in experiment [19] and in [7] was “inactive” each time. For the same molecule, the Potency entry in experiment [8], in [9], in [10], in experiment [11], in experiment [12] and in experiment [13] was “inactive” in each case. The Potency entry in experiment [14], in experiment [15], in experiment [16], in [20], in experiment [17] and in experiment [18] was “inactive” throughout. Further, the max response in [2] was -18.1%.

With `CCCCCCCCC(C)=O`, the Potency entry in [1], in experiment [3], in [4], in experiment [5], in experiment [6] and in experiment [7] was “inactive” each time. The Potency entry in experiment [8], in [9], in [10], in [11], in experiment [13] and in experiment [14] was “inactive” throughout. Further, the Potency entry in [16], in experiment [17] and in [18] was “inactive” throughout. The max response in [2] is 9.37%.

As to `CCN=c1cc2oc3cc(NCC)c(C)cc3c(-c3ccccc3C(=O)OCC)c-2cc1C`, the Potency in experiment [1] is 24.5 µM (active) and 21.9 µM (active); in experiment [2], 614 nM (active) and 550 nM (active); in experiment [3], 12.3 µM (active) and 11 µM (active); in [4], 10.9 µM (active) and 6.17 µM (active); in experiment [5], 43.5 µM (active) and 21.9 µM (active); in experiment [19], 21.8 µM (active) and 6.17 µM (active). The Potency in experiment [8] was 10.9 µM (active) and 11 µM (active); in [9] it was 6.89 µM (active) and 6.17 µM (active); in [10], 21.8 µM (active); in [11], 10.9 µM (active) and 9.77 µM (active); in experiment [13] it was 2.45 µM (active) and 1.74 µM (active); in experiment [14], 17.3 µM (active) and 17.4 µM (active). Moreover, the Potency is 10.9 µM (active) and 11 µM (active) in experiment [15]; 21.8 µM (active) and 6.92 µM (active) in experiment [20]; 8.6 µM (active) and 10.9 µM (active) in [17]; 965 nM (active) and 864 nM (active) in experiment [18]. The Potency entry in [7] and in [16] was “inactive” in each case.

With `CC[N+](CC)(CC)Cc1ccccc1`, the Potency result in experiment [1], in experiment [3], in experiment [4], in [5], in experiment [6] and in experiment [7] was “inactive” in each case. The Potency result in experiment [8], in [9], in experiment [10], in experiment [11], in [12] and in experiment [13] was “inactive” throughout. In addition, the Potency result in experiment [14], in experiment [15], in experiment [16], in experiment [20], in [17] and in experiment [18] was “inactive” throughout. Moreover, the max response in experiment [2] was 3.38%.

`Cc1cc(C)c(C=O)c(C)c1`: the Potency entry in [1], in experiment [3], in experiment [4], in experiment [6], in experiment [19] and in [8] was “inactive” each time. The Potency entry in [10], in [11], in experiment [12], in [13], in experiment [14] and in [15] was “inactive” throughout. The Potency entry in experiment [16], in experiment [17] and in [18] was “inactive” in each case. Besides, the max response in experiment [2] is 8.02%.

As for `CC1CNCC(C)O1` (stereo not drawn), the Potency entry in experiment [1], in [3], in experiment [5], in experiment [6], in experiment [19] and in experiment [7] was “inactive” in each case. The Potency entry in experiment [8], in [9], in [10], in [11], in experiment [12] and in experiment [13] was “inactive” each time. The Potency entry in experiment [14], in experiment [15], in [16], in [20], in [17] and in experiment [18] was “inactive” in each case. Moreover, the max response in [2] was 11.7%.

Values taken from PubChem BioAssay (Tox21).
